Hits are enriched below; roughly 12% of the tested compounds scored in any of these assays.
Shiga toxin inh = inhibitors of Shiga toxin in Vero cells; Vero cells, Shiga toxin protein synthesis inhibition reporter; inhibition, % at 38.7 µM; 290,000 compounds, 9.2% hits; AID 2315; in the data active = inhibition mostly above about 28%, no sharp cut-off; inactive = mostly below about 43%
Sm TGR inh = inhibitors of Schistosoma mansoni thioredoxin glutathione reductase. 360,000 compounds, 3% hits. AID 485364. Potency, µM (top dose mostly 114 µM), usual class: inhibitors. Q962Y6. purified TGR, DTNB reduction, TNB absorbance 405 nm; active = well fitted inhibition curve with a large enough effect; inconclusive = small, poorly fitted or top-dose-only effect; inactive = no such curve, though single readings can be large or run the other way; also: nearly all actives have a fitted effect of over 60% in size
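First, TGR (20 nM dispensed) and NADPH were mixed with compound. Second, a 15 min room-temperature incubation followed. Third, further NADPH and then DTNB were added to start the reaction. Finally, TNB absorbance was monitored kinetically.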
CHX counter = affects cycloheximide protein synthesis inhibition readout, counter-screen; cell reporter, cycloheximide protein synthesis inhibition counterscreen; max response, %; 300,000 compounds, 12% hits; AID 2314; in the data active = max response mostly above about 13%, no sharp cut-off; inactive = mostly below about 14%; also: read at 38.3 µM for the half of the compounds with a filed dose
FMDV antiviral = antivirals against foot and mouth disease virus; FMDV antiviral cell-based qHTS; Potency, µM (titrated, usually from 57.9 µM), most hits filed as inhibitors; 410,000 compounds, 1.2% hits; calls by dose curve; tested in HEK293T cells; also: read-out not given here; nearly all actives have a fitted effect of over 45% in size
Of the large screens only hits and unclear results are named; the others gave an inactive call.

CC(=O)c1cccc(NC(=S)NC(=O)c2ccccc2Cl)c1	Shiga toxin inh 83.3, CHX counter 21.2
COc1ccc(C(=O)Nc2cc(OC)ccc2OC)cc1	none
N#Cc1ccc(S(=O)(=O)N2CCC(Oc3cccc(C(F)(F)F)c3)CC2)cc1	none (no result: Shiga toxin inh, CHX counter)
O=C(OCCN1CCOCC1)c1ccc(OCCN2CCOCC2)cc1	none
CCc1c(C(C)S(=O)(=O)c2ccc(C)cc2)[nH]c(=O)n1-c1ccc(OC(F)(F)F)cc1 (stereo not drawn)	Sm TGR inh 5.62µM
CC(=O)Nc1ccc(NC(=O)CC(C)n2ccc(C)n2)cc1 (stereo not drawn)	none (no result: Shiga toxin inh, CHX counter)
Cc1ccc(Nc2ncnc3c2nnn3Cc2ccccc2)cc1	Shiga toxin inh 49, CHX counter 23
Cc1ccccc1NC(=O)/C(=C/c1ccccc1)c1ccccc1	none
COc1ccc2c(c1)NC(c1ccc(N(C)C)cc1)c1cccn1-2 (stereo not drawn)	Shiga toxin inh 79.2, Sm TGR inh 50.1µM, CHX counter 24.7
CCN(CC(O)Cn1c2ccccc2c2ccccc21)S(=O)(=O)c1ccc(F)cc1 (stereo not drawn)	FMDV antiviral 28µM
CC(CC(=O)NCc1ccccc1)C1CCCO1 (stereo not drawn)	Shiga toxin inh 26, CHX counter 17
Nc1c(C(=O)NCCc2ccccc2)nnn1CC(=O)Nc1ccc(Cl)cc1	none (no result: Shiga toxin inh, CHX counter)
CC(C)(C)c1ccc(-c2nnc(N)o2)cc1	Shiga toxin inh 67, CHX counter 37
CCOc1ccc(-n2c(C)cc(C(=O)CCl)c2C)cc1	Sm TGR inh 4.5µM, FMDV antiviral 28µM
Cc1csc(NC(=O)c2ccncc2)n1	none
CN(C)S(=O)(=O)c1ccc(C(=O)NCCSc2c(-c3ccc(Br)cc3)[nH]c3ccccc23)cc1	FMDV antiviral inconclusive (no result: Shiga toxin inh, CHX counter)
O=C1c2cc([N+](=O)[O-])cc3cc([N+](=O)[O-])cc(c23)C(=O)N1c1ccccn1	Sm TGR inh 50µM, FMDV antiviral 13µM
COC(=O)c1[nH]c2cc(OC)ccc2c1NC(=O)CCN1CCN(c2ccccc2)CC1	none
Cc1ccc(NC(=O)CSc2nc3c(oc4ccccc43)c(=O)n2-c2ccc(F)cc2)c(C)c1	none (no result: Shiga toxin inh, CHX counter)
CCOc1ccc(/C=N/NC(=O)c2ccc(Cn3cc(Br)cn3)o2)cc1	Shiga toxin inh active, CHX counter 28.0
COc1ccc(N2CCN(C(=O)CSc3nnc(-c4cc5ccccc5cc4O)n3C)CC2)cc1	FMDV antiviral 25µM
CN1c2ccc(Cl)cc2-c2nc(SCC(=O)NCc3ccc(F)cc3)ncc2S1(=O)=O	none (no result: Shiga toxin inh, CHX counter)
CCOC(=O)[C@]12Cc3cc(OC)ccc3[C@H]1N(Cc1ccccc1)C(=O)c1ccccc12	none (no result: Shiga toxin inh, Sm TGR inh, CHX counter)
CCc1cccc(NC(=O)CCNS(=O)(=O)c2ccc3c(c2)CCN3C(C)=O)c1	none (no result: Shiga toxin inh, CHX counter)
O=[N+]([O-])c1ccc(Cc2nnc(-c3ccc(F)cc3)o2)cc1	Shiga toxin inh 74.7, CHX counter 32.5
Cc1cccc(-c2nnc(-c3ccccc3)o2)c1	Shiga toxin inh 56, CHX counter 33
Brc1ccc(-c2ncc(-c3ccccc3)cn2)cc1	Shiga toxin inh 135.9, CHX counter 45.8
CCc1ccc(-c2cc(C)no2)cc1S(=O)(=O)Nc1ccc(Cl)cc1	none (no result: Shiga toxin inh, CHX counter)
O=C(Nc1ccc(Br)cc1)c1cnccn1	CHX counter 32.2 (no result: FMDV antiviral)
CCOC(=O)c1c(-c2ccc(OCC)cc2)csc1NC(=O)CCN1C(=O)c2ccccc2C1=O	none (no result: FMDV antiviral)
CC(C)(C)OC(=O)N1CCC(c2c(C(=O)NCCN3CCOCC3)cnn2-c2ccc(F)cc2)CC1	none (no result: Shiga toxin inh, CHX counter)
O=C1C=C(N2CCCCCC2)C(=O)N1c1ccc(Cl)cc1	Shiga toxin inh 176, CHX counter 62
Fc1ccc(NCc2cn3ccccc3n2)cc1	Shiga toxin inh 77, CHX counter 53
CCN(CC)C(=O)Cn1c(=O)n(Cc2ccc(C(=O)NCCc3ccc(OC)c(OC)c3)cc2)c(=O)c2ccccc21	none (no result: Shiga toxin inh, CHX counter)
CCOC(=O)NC1(Nc2cccc(Cl)c2)Oc2ccccc2O1	Sm TGR inh 50µM
COc1cccc(NC(=O)Nc2cnccn2)c1	CHX counter 20
O=C(Nc1ccc(Cl)cc1)OCCN1CCN(Cc2ccccc2)CCC1=O	Shiga toxin inh active, CHX counter 34 (no result: Sm TGR inh, FMDV antiviral)
COc1ccccc1OCCn1c(NC(=O)c2ccccc2Cl)nc2ccccc21	none (no result: Shiga toxin inh, CHX counter)
CCOc1cccc(NC(=O)C2CC(=O)N(C)C(=Nc3cccc(OC)c3)S2)c1 (stereo not drawn)	FMDV antiviral inconclusive (no result: Shiga toxin inh, CHX counter)
OCCN1CCN(C(c2ccc(Cl)cc2Cl)c2sc3nc(-c4ccco4)nn3c2O)CC1 (stereo not drawn)	none (no result: Shiga toxin inh, CHX counter)
N#CC(C#N)=Cc1ccccc1OCc1ccccc1	Sm TGR inh 3.2µM, CHX counter 43 (no result: FMDV antiviral)
O=C(Nc1cccc([N+](=O)[O-])c1)N1CCCc2ccccc21	Shiga toxin inh 74, CHX counter 48

Screening data deposited in PubChem by National Center for Advancing Translational Sciences (NCATS).
